# Screens (PubChem)
# JMJD2A Tudor inh = inhibitors of human JMJD2A Tudor domain; 4.4% of 390,000 active; Potency, µM (series often up to 114 µM), for the others: top-dose activity change, negative = inhibition, actives largely listed as inhibitors; AlphaScreen JMJD2A-Tudor / H3K4me3 peptide binding; also: % is scaled to controls: 0 for no effect and ±100 for the full control effect; nearly all actives have a fitted effect of over 50% in size
# Sfp PPTase inh = Sfp phosphopantetheinyl transferase inhibition | 3.5% of 310,000 active | Potency, µM, for the others: largest response in the series, negative = inhibition, usual class: inhibitors | Biochemical Sfp PPTase activity, qHTS;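 also: the enzyme is Sfp with the accession as filed and its product quenches rhodamine fluorescence; 0% = enzyme reaction without inhibitor and -100% = no enzyme wells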
#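 Fluorescence-quenching assay with 15 nM Sfp, 5 uM rhodamine-CoA and 12.5 uM BHQ-2-labelled ybbR peptide in pH 7.6 Hepes/MgCl2 buffer. Enzyme was pre-incubated with compound for 15 min at room temperature. Rate was taken from the 30-min fluorescence change (525/598 nm).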
# G9a inh = G9a (human) methyltransferase inhibition; Q96KQ7; G9a H3K9 monomethylation, AlphaScreen, 2 h; Potency, µM (top dose mostly 102 µM), without a hit: at the highest dose activity, negative = inhibition, actives largely listed as inhibitors; 8.8% of 350,000 active; AID 504332; also: % is scaled to controls: 0 for no effect and ±100 for the full control effect; nearly all actives have a fitted effect of over 75% in size
# Target sequence (Q96KQ7 913-1193 limits assumed): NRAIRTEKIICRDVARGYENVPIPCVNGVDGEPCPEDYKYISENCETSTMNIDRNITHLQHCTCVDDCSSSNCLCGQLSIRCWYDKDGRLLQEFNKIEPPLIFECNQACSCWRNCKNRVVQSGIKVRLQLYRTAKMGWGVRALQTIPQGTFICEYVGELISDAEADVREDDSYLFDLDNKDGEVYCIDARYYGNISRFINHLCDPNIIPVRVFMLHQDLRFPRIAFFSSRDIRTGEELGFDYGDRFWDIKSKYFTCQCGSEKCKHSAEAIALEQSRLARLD
#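 Step 1: enzyme (final 20 nM) with compound, 15 min RT. Step 2: substrate peptide 500 nM and SAM 20 uM, 2 h RT. Step 3: anti-H3K9me1 antibody and AlphaScreen beads, 10 min, then plate read.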
# L3MBTL1 inh = blocks human L3MBTL1; 0.66% of 230,000 active; AlphaScreen L3MBTL1–H3K9me1 peptide binding; Potency, µM (top dose mostly 57.1 µM), for the others: at the top dose activity, negative = inhibition, most hits filed as inhibitors; AID 485360; Q9Y468; also: % is scaled to controls: 0 for no effect and ±100 for the full control effect; nearly all actives have a fitted effect of over 60% in size
#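 First, the protein-peptide complex forms for 30 min at room temperature (L3MBTL1 50 nM, biotinylated H3K9me1 peptide 75 nM). Next, compounds are pin-transferred and incubated 30 min. Finally, AlphaScreen beads are added and read after 30 min.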
# BAZ2B block = blocks human BAZ2B. Q9UIF8. AlphaScreen BAZ2B-H3K14Ac peptide displacement. Potency, µM (series often up to 114 µM), without a hit: at the highest dose activity change, negative = inhibition, most hits filed as inhibitors. 4.4% of 360,000 active; also: % is scaled to controls: 0 for no effect and ±100 for the full control effect; nearly all actives have a fitted effect of over 60% in size
#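 AlphaScreen displacement of biotin-H3(5-23)K14Ac peptide (50 nM final) from BAZ2B (50 nM final) in PBS pH 7.4, 0.01% Tween-20; complex preformed 30 min RT, then compounds (top 110 uM) 30 min RT, beads 20 min dark.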
# HP1b chromo inh = blocks HP1-beta chromodomain binding to methylated histone tails; AlphaScreen HP1-beta / biotin-H3K9me3 peptide binding; Potency, µM (titrated, usually from 114 µM), for the others: at the highest dose activity change, negative = inhibition, actives largely listed as inhibitors; 0.56% of 390,000 active; also: nearly all actives have a fitted effect of over 70% in size
# Target sequence (P83916 whole entry, looked up): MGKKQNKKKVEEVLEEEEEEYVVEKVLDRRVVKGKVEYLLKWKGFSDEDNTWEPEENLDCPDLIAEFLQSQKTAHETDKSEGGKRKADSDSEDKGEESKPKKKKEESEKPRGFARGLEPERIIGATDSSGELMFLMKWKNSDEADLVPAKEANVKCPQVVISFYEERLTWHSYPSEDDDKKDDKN
#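 HP1-beta protein (50 nM final) preincubated 30 min at room temperature with biotinylated H3(1-18)K9me3 peptide (50 nM) in PBS pH 7.4, 0.01% Tween-20, then compound added for 30 min. AlphaScreen streptavidin donor/nickel chelate acceptor beads (10 ug/mL final), 30 min dark, luminescence read.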
# * = called active by the depositor; ? = inconclusive; / = no result given; [ ] = another dose, or the depositor's remark. Compounds with a hit are over-represented: about 12% of the library has one in this group of screens. Calls follow the shape of the dose curve; as a rule, active = well fitted curve in the direction sought with a large enough effect; inconclusive = small, poorly fitted or top-dose-only effect, or another doubt; inactive = no such curve, though single readings can be large; an effect the other way counts as inactive or inconclusive. Potency is read from the fitted curve at half-maximal effect.
SMILES,JMJD2A Tudor inh,Sfp PPTase inh,G9a inh,L3MBTL1 inh,BAZ2B block,HP1b chromo inh
Cc1nn(C2CCS(=O)(=O)C2)c(C)c1C=O (stereo not given),12.6µM*,-6.9%,1.3%,-4.4%,9.3%,-13.0%
Cc1ccc2c(c1)c1c(c(=O)n(-c3cccc(Cl)c3)c(=O)n1CC(=O)Nc1c(C)cccc1C)n2C,-13.3%,/,10.3%[59 µM],/,-12.6%,-3.8%
CCOC(=O)c1ccc(OCC(=O)c2ccc(O)cc2O)cc1,11.0%,-6.3%,9.6%,0.5%,1.6%,32.2%
CCCCC(=O)Nc1ccc(C(=O)NNC(=S)NC(=O)c2ccco2)cc1,-12.6%,5.0%,25.1µM*,/,-0.1%,16.3%
Nc1cccc(C(=O)Nc2cccc3ncccc23)c1,-3.3%,5.3%,/,/,-13.1%,19.0%
COCCSc1ccccc1C(=O)N1CCOCC1,-9.9%,79.4µM*,?,/,-7.3%,23.9%
CCN(CC)CC(=O)Nc1cccc2c1C(=O)c1ccccc1C2=O,-19.9%,6.9%,?,/,-26.9%,-2.9%
COCCNC(=O)CCC1CCN(Cc2cccc(-c3ccc(C)o3)c2)CC1,-23.4%,-7.9%,22.4µM*,-1.5%,-10.2%,22.0%
CCN(CCCn1c(=S)[nH]c2ncccc2c1=O)c1ccccc1,-25.0%,12.3%,0.9%,-5.6%,-30.9%,9.1%
O=C(COC(=O)CNC(=O)c1ccc(Cl)cc1Cl)NC(=O)NCc1ccccc1,0.0%,/,56.2µM*,-0.5%,1.8%,41.8%
O=C(Nc1sc2c(c1C(=O)NC1CC1)CCCCCC2)c1ccco1,-14.6%,39.8µM*,?,-13.0%[11.4 µM],-21.6%,5.7%
CC(=O)c1cccc(-n2c(CCC(=O)O)ccc2-c2ccccc2)c1,-18.5%,70.8µM*,39.8µM*,/,-23.6%,16.5%
Cc1cc2c(ncn2Cc2ccccc2)c(N)c1C,?,-2.3%,?,-12.8%,70.8µM*,-25.7%
Cc1ccc(N2CCn3c2nc2c3c(=O)n(C/C=C/c3ccccc3)c(=O)n2C)cc1C,?,/,?,/,?,-19.0%
CN(CCc1ccc(Cl)c(Cl)c1)CCN1CCCCCC1,/,24.9%,21.9%[59 µM],/,/,/
O=C1/C(=C/c2ccc(F)cc2)SC(=S)N1CC(=O)N1CCCCC1c1cccnc1 (stereo not given),?,?,39.8µM*,/,?,20.6%
O=C(Nc1ccccc1Cl)c1ccccc1Oc1ccc(C(F)(F)F)cc1[N+](=O)[O-],50.1µM*,15.3%,24.5%[0.501 µM],-23.1%,?,?
O=C(CSc1ccc2ccccc2c1)NCCc1ccc(O)c(O)c1,7.94µM*,25.1µM*,2.51µM*,-27.8%,/,79.4µM*
CSc1ncc(C(=O)Nc2ccccc2C(F)(F)F)c(-c2ccccc2)n1,-22.1%,/,24.3%[59 µM],/,32.6%,44.1%
O=C(O)c1cc(S(=O)(=O)Nc2cc(Cl)ccc2Oc2ccccc2)ccc1O,-35.3%,/,15.8µM*,1.1%,-32.7%,9.8%
CCOc1cccc(/C(O)=C2/C(=O)C(=O)N(Cc3cccnc3)C2c2ccco2)c1 (stereo not given),?,4.7%,?,-2.4%,-23.3%,15.1%
COc1ccc(Br)cc1C(=O)Nc1ccc(N2CCCC2)cc1,?,-5.1%,/,-15.0%,22.4µM*,?
CC(=O)c1cccc(-n2c(CCC(=O)O)ccc2-c2cccs2)c1,56.2µM*,8.91µM*,?,-8.7%,50.1µM*,?
Cc1ccc(/C=C2\SC(=S)N(CCC(=O)NNC(=O)c3ccc(O)cc3)C2=O)cc1,-13.0%,-13.0%,9.2%,/,-18.5%,18.1%
CCOC(=O)Cn1cnc(-c2ccc([N+](=O)[O-])cc2)c1,-11.3%,9.0%,12.1%[59 µM],2.3%,1.9%,19.4%
SMILES,JMJD2A Tudor inh,Sfp PPTase inh,G9a inh,L3MBTL1 inh,BAZ2B block,HP1b chromo inh
CC(C)NC(=O)NC(=O)CSc1ccc(S(=O)(=O)N2CCOCC2)cn1,9.6%,/,44.7µM*,2.6%,34.0%,22.1%
CN(C)CCN(Cc1ccco1)C(=O)c1cc2c(s1)-c1ccccc1OC2,-5.1%,/,7.4%[59 µM],/,-14.7%,33.0%
N#Cc1ccc(N2C(=O)[C@@H]3C(C(=O)c4cnccn4)=NN[C@@H]3C2=O)cc1,15.8µM*,17.8µM*,/,1.5%,56.2µM*,25.2%
Cc1cc(CNC(=O)CC2C(=O)NCCN2CC(c2ccccc2)c2ccccc2)on1 (stereo not given),-31.6%,9.2%,/,6.3%,2.0%,-0.4%
CC(=O)Nc1ccc(Nc2nc3c(S(=O)(=O)c4cccc(Cl)c4)nnn3c3ccsc23)cc1,?,/,-0.7%[59 µM],/,-20.1%,20.3%
CCOC(=O)c1cc2oc(C)cc2n1CC(=O)OC1CCCCC1,-30.2%,79.4µM*,?,-12.2%,?,22.4%
COc1cc(C(=O)CSc2nncn2C)cc(OC)c1OC,-14.2%,?,39.8µM*,/,?,42.5%
COc1cc(C2c3cc4c(cc3OC(N3CCCCC3)C2C)OCO4)cc(OC)c1O (stereo not given),-13.9%,/,/,/,/,17.8%
Cn1cccc1C(NC(=O)c1ccccc1)C(Cl)(Cl)Cl (stereo not given),-26.4%,9.2%,44.7µM*,/,?,0.8%
COc1ccc(Nc2c3c(nc4ccccc24)CCCC3)cc1OC,?,-10.4%,-8.7%[59 µM],/,?,?
Fc1ccccc1C(c1nnnn1Cc1ccc2c(c1)OCO2)N1CCN(Cc2ccco2)CC1 (stereo not given),-33.6%,1.8%,50.1µM*,-11.5%,-3.9%,2.2%
COc1ccc(NC2=C3CC(C)CC=C3N(c3ccc(OC)cc3)C2=O)cc1 (stereo not given),-17.4%,6.9%,?,/,-19.5%,30.7%
O=C(O)c1ccccc1SCc1cn2cc(Br)ccc2n1,-10.4%,-12.8%,?,-4.5%,-25.1%,60.8%
COc1ccc(-c2nnc3sc(CN4C(=O)c5ccccc5C4=O)nn23)cc1,-2.6%,-10.4%,35.5µM*,-2.1%,-0.5%,-6.5%
COc1cccc([C@@H]2Oc3ccc(OC)cc3/C(=N/OC[C@@H](O)COCc3ccco3)[C@@H]2O)c1,/,1.8%,/,/,/,/
Cc1cc(/C=C2\SC(=S)N(C)C2=O)c(C)n1-c1cccc(O)c1,-20.6%[11.4 µM],?,-28.4%,-18.2%,-32.4%,2.0%
CCOC(=S)SCC(=O)Nc1nccs1,-0.7%,70.8µM*,?,14.3%,?,26.8%
CCOc1ccc(C2C(C#N)=C(N)SC(N)=C2C#N)cc1OC,/,50.1µM*,8.91µM*,0.2%,?,/
O=C(N/N=C/c1ccc(Sc2nc3ccccc3[nH]2)o1)c1ccncc1,-13.4%,-4.7%,44.7µM*,10.5%,-5.6%,?
